Results reported in PubChem BioAssay AID488856 (Sanford-Burnham Center for Chemical Genomics, 2010).
The whole screen tested about 1,400 compounds, of which about 50 (4%) were called active.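 The calls were made as follows: active = mean inhibition across replicates above about 26% (limit read from the data); inactive = the rest.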 Only a sample is shown.

Biological target: Caspase-3 (Homo sapiens) (UniProt P42574)
Experiment: CASP3 inhibitor validation, counterassay for project on UBE2N polyubiquitination blockers, biochemical, one dose (AID 488856);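 also: plate controls were DMSO with caspase-3 for no effect and DMSO wells lacking enzyme for full effect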
Details: Recombinant caspase-3, Caspase-Glo 3/7 luminescence, 60 min; at 20 µM; stronger effect = higher value

Sequence of Caspase-3 (Homo sapiens) (P42574 whole entry, looked up): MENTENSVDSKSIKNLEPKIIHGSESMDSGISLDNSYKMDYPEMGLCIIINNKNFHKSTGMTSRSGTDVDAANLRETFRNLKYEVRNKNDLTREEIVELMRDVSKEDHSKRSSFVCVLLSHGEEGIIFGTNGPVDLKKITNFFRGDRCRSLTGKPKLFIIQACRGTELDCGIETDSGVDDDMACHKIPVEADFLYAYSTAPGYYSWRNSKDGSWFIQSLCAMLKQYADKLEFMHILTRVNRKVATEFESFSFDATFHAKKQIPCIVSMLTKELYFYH

Question: How did the inhibition turn out when `CN(C)c1ccnc2sc3c(=O)n(Cc4ccccc4)cnc3c12` was run?
Answer: The inhibition was -2.2% (inactive).

Question: Which inhibition does the source give for `O=C(CCCCCn1c(=O)[nH]c2ccccc2c1=O)NCCc1c[nH]c2ccccc12` here?
Answer: The inhibition was -2% (inactive).

Question: How did the inhibition turn out when `CCN1C(=NCc2ccc(OC)cc2)N[C@@H](CCc2ccccc2)[C@H](C(=O)NCc2ccc(OC)cc2)[C@H]1C` was run?
Answer: The inhibition was -3.2% (inactive).

Question: With `CCN(CC)CCC(c1cc(OC)c(OC)c(OC)c1)c1c(OC)cc(OC)c2c(-c3ccccc3)cc(=O)oc12` (stereo not given) as the molecule, how does the inhibition read?
Answer: Its inhibition is -2% (inactive).

Question: Which inhibition does the source give for `O=C(COC(=O)Cn1cnc2ccccc2c1=O)NCc1ccccc1Cl` here?
Answer: The inhibition was -0.6% (inactive).

Question: For `CC(=O)NC(=S)NNC(=O)c1ccc(Br)cc1`, which inhibition is on record?
Answer: Its inhibition is 6.4% (inactive).

Question: With `Cc1cccc(-n2cnc(C(=O)NNC(=S)Nc3ccccc3)c2)n1` as the molecule, how does the inhibition read?
Answer: The inhibition was 0% (inactive).

Question: `Cc1ccc(NC2=C(Cl)C(=O)OC2OC(=O)c2ccccc2C)cc1` (stereo not given) was tested. Which inhibition did it give?
Answer: Its inhibition is 0.6% (inactive).

Question: How did the inhibition turn out when `N#Cc1c(-c2ccc(Cl)cc2)c2c([nH]c1=S)CCCC2` was run?
Answer: Its inhibition is -1.9% (inactive).

Question: Which inhibition does the source give for `COc1ccnc2c1c(=O)n(Cc1cccc(F)c1)c(=O)n2C` here?
Answer: The inhibition was -0.3% (inactive).

Question: `CC1CN(C(=O)CCC(=O)NCCCN2CCC(Cc3ccccc3)CC2)c2cc(Cl)ccc2O1` (stereo not given) was tested. Which inhibition did it give?
Answer: Its inhibition is 0.6% (inactive).

Question: With `C[C@@H](CN1CCC[C@H]1CN1C(N)=NC[C@@H]1Cc1ccccc1)N1C[C@@H](Cc2ccccc2)N(CCCC2CCCC2)C1=N` as the molecule, how does the inhibition read?
Answer: The inhibition was 1.4% (inactive).

Question: For `O=C(CCCCCN1C(=O)c2cccc3cccc(c23)C1=O)NCc1ccco1`, which inhibition is on record?
Answer: The inhibition was -1.7% (inactive).

Question: For `NC(N)=N/N=C/c1ccc(OCc2ccc(Cl)cc2Cl)cc1`, which inhibition is on record?
Answer: The inhibition was -1.8% (inactive).

Question: Which inhibition does the source give for `Cc1ccc(NC(=O)c2cnc(SCC(=O)NCC3CCCO3)n(C)c2=O)cc1` (stereo not given) here?
Answer: The inhibition was 96.8% (active).

Question: Which inhibition does the source give for `CC[C@@H](C)[C@@H]1CN([C@@H](C)CN2CCC[C@H]2CN2C(N)=NC[C@H]2C(C)C)C(=N)N1CCc1ccc(Cl)c(Cl)c1` here?
Answer: Its inhibition is 2.5% (inactive).

Question: For `COc1ccccc1-c1sc2ccccc2c1-c1ccc(C(C)=O)cc1`, which inhibition is on record?
Answer: The inhibition was 12.1% (inactive).

Question: How did the inhibition turn out when `CC1(C)Cc2ccccc2-c2[nH]c(=S)[nH]c(=O)c21` was run?
Answer: The inhibition was 2.3% (inactive).

Question: With `CCOC(=O)c1cccc(NS(=O)(=O)c2c(C(=O)N3CCCCCC3)c(C)n(C)c2C)c1` as the molecule, how does the inhibition read?
Answer: Its inhibition is -2.7% (inactive).

Question: With `C#CCOCCOCCOCCNc1nc(N2CCN(C(=O)CCCCCCCCCCNC(=O)Cn3cc(CCCCCN)nn3)CC2)nc(N2CCN(C(=O)CCCCCCCCCCNC(=O)[C@H](CO)n3cc(CCCSC)nn3)CC2)n1` as the molecule, how does the inhibition read?
Answer: Its inhibition is 3% (inactive).
